Consider 40 compounds from PubChem BioAssay (Tox21).

“And” between values parts separate entries of the source, which are not always exact repeats. Equal values may be shown once. Results filed as inconclusive are left out. Entries that show only a call come without a potency. The source made the active and inactive calls. The call rests on the fitted dose curve; in most records, active means well fitted activation curve with a large enough effect in the repeat runs; inconclusive means weak or mixed curves, or effect the other way; inactive means no such curve, though single readings can be large or run the other way.
Potency means the concentration at half of the fitted maximal effect.

This assay can be described thus: qHTS assay to identify small molecule agonists of the retinoic acid receptor (RAR) signaling pathway (AID 1159553). Particulars: C3RL4 RARE luciferase reporter, agonist, 6 h; series mostly up to 73.3 µM. The text has this: National Center for Advancing Translational Sciences [NCATS] NIH Chemical Genomics Center [NCGC] U.S. Environmental Protection Agency [EPA] National Institutes of Environmental Health Sciences [NIEHS] National Toxicology Program [NTP] Assay overview: All-trans Retinoic acid (atRA) is the potent natural metabolite of retinol and plays an important role in normal embryonic development and maintenance of cellular phenotype in adult animals. atRA is the activating ligand for the retinoic acid receptors (RARs) which form heterodimers with retinoid X receptors (RXRs) on the retinoic acid response element (RARE). Through activation of the RAR/RXRs nuclear receptors, atRA regulates the transcription of a large number of protein-coding genes and regulatory RNAs. Intracellular levels of atRA are controlled by the retinol signaling pathway (RSP) that regulates the biosynthesis and catabolism of atRA to maintain physiological levels. Chemicals that interfere with the RSP can cause abnormal intracellular levels of atRA and therefore are potential developmental toxicants. To assess compounds for the potential adverse effect on embryonic development through interfering with retinol signaling, a cell-based RARE luciferase reporter gene assay was used. C3RL4 cell line (OARSA/CFSAN/FDA, Laurel, MD) was used to screen Tox21 10K compound library for identifying activators of the RSP.
Assay Protocol Summary: C3RL4 cells were seeded at 1,000/well in 5 uL of assay medium into white solid 1,536-well tissue culture plates (Greiner Bio-One North America Inc. Monroe, NC) using a Multidrop Combi (Thermo Scientific, Waltham, MA) dispenser. After incubation at 37 C and 5% CO2 for an overnight, 23 nL of compounds dissolved in DMSO, positive control or DMSO only were transferred by a Pintool station (Kalypsys, San Diego, CA). After 6 hr incubation at 37 C and 5% CO2, 5 uL of Amplite Luciferase reagent (AAT Bioquest Inc. Sunnyvale, CA) was added to each assay plate using a Flying Reagent Dispenser (FRD) (Aurora Discovery, San Diego, CA). Luminescence was quantified on a ViewLux plate reader (PerkinElmer, Waltham, MA) after 30 min incubation at room temperature.
(qHTS replaces the single test concentration by a dilution series.)
Turning to `CC(C)C(=O)c1c(C(C)C)nn2ccccc12`, the Potency entry was “inactive”.
In the case of `Cc1cccc([N+](=O)[O-])c1C(=O)O`, the Potency result is “inactive”.
With `CCCCC(CC)COC(=O)CC(C(=O)OCC(CC)CCCC)S(=O)(=O)O` (stereo not given), the Potency entry was “inactive”.
For the compound `COC(=O)c1cccc(C(=O)OC)c1`, the Potency entry is “inactive”.
For `Cc1cccc(O)c1C`, the Potency entry was “inactive”.
As to `CCC(C)(C)C(=O)O[C@H]1C[C@@H](C)C=C2C=C[C@H](C)[C@H](CC[C@@H]3C[C@@H](O)CC(=O)O3)[C@H]21`, the Potency result was “inactive”.
With `O=C(Oc1ccccc1)c1ccccc1O`, the Potency result is “inactive”.
Next, `Oc1c(Cl)cc(Cl)cc1Sc1cc(Cl)cc(Cl)c1O`: “inactive”; `O=C(O)Cn1cnnn1`: “inactive”.
As for `Nc1cc(S(=O)(=O)O)cc2cc(S(=O)(=O)O)cc(O)c12`, the Potency entry was “inactive”.
Turning to `c1ccc2n[nH]nc2c1`, the Potency entry was “inactive”.
Take `CCn1cc(C(=O)O)c(=O)c2cc(F)c(N3CCNC(C)C3)c(F)c21` (stereo not given): the Potency result is “inactive”.
Regarding `Nc1ccc(O)cc1`, the Potency is 20.1 µM (active).
The value for `c1ccc2c(c1)CCCC2C1=NCCN1` (stereo not given) was “inactive”.
On to `Oc1ccc(Cl)cc1Cc1cc(Cl)ccc1O`, for which the Potency entry is “inactive”.
The value for `C1COC(NC(C2CC2)C2CC2)=N1` was “inactive”; that for `C/C=C/c1ccc(OCC)c(O)c1` was 54.5 µM (active).
`CCOC(=O)C(C)C(C)=O` (stereo not given): the Potency result is “inactive”.
Next, `CCc1ccc(C(c2ccc(CC)cc2)C(Cl)Cl)cc1`: “inactive”; `[Cl][In]([Cl])[Cl]`: “inactive”; `C=CC(=O)OCCCCCCCC`: “inactive”.
For the compound `Cc1occc(=O)c1OC(=O)C(C)C`, the Potency entry was “inactive”.
Next, `c1cnc2cc3c(cc2n1)C1CNCC3C1`: “inactive”.
In the case of `O=C(O)c1cc(Cl)cc(Cl)c1`, the Potency entry was “inactive”.
As to `O=C1NCC2(CCN(CCc3ccccc3)CC2)O1`, the Potency result is “inactive”.
In the case of `O=S(=O)(O)c1ccc2nc(-c3ccccc3)[nH]c2c1`, the Potency entry is “inactive”.
In the case of `c1cc(C(c2ccc(OCC3CO3)cc2)C(c2ccc(OCC3CO3)cc2)c2ccc(OCC3CO3)cc2)ccc1OCC1CO1` (stereo not given), the Potency is 8.96 µM (active) and 27.3 µM (active).
As to `C=C(C)C1CC=C(C)C(OC(C)=O)C1` (stereo not given), the Potency entry was “inactive”.
Next, `NNCCc1ccccc1`: 1.37 µM (active) and 9.44 µM (active).
As to `CC(=O)CC(C)=O`, the Potency entry is “inactive”.
Turning to `COc1nc(C)nc(Cl)c1NC1=NCCN1`, the Potency entry is “inactive”.
Regarding `OCCOCCN1CCN(C(c2ccccc2)c2ccc(Cl)cc2)CC1` (stereo not given), the Potency entry was “inactive”.
Next, `NC(N)=NC(=O)Cc1c(Cl)cccc1Cl`: “inactive”; `CC(C)CCOC(=O)c1ccc(N(C)C)cc1`: 2.11 µM (active).
In the case of `O=Cc1ccc(Cl)cc1`, the Potency result was “inactive”.
Next, `CN1C(=O)c2ccc([N+](=O)[O-])cc2C1=O`: “inactive”.
As for `NCCO`, the Potency entry was “inactive”.
On to `CCCCCCCCCCCC[N+](C)(C)C`, for which the Potency entry was “inactive”.
Take `CC(N)=O`: the Potency entry is “inactive”.
Next, `NCCCCCC(=O)O`: “inactive”.
